According to paper PMC4336329 (PLoS ONE, 2015):
About 14,000 (4.5%) of roughly 310,000 compounds showed an effect of 50% or more. Effects have a minus sign here. What follows is part of a selection rich in strong results, with near analogues and random picks from the rest.

Target: human ether-à-go-go-related gene (hERG) potassium channel (human, UniProt Q12809)
Test: primary screen, population patch clamp on CHO cells stably expressing hERG; higher = less effect of the substance
Experimental: Briefly, Chinese hamster ovary (CHO) cells stably expressing the hERG channel were dislodged from tissue culture flasks and dispensed into PPC plates. […] During the recording, background leak currents were estimated by a 100 ms step to -80 mV from an initial holding potential of -70 mV and subtracted from the subsequent current measurement. The campaign was conducted in two phases using slight differences in recording protocol. In the first phase, the initial voltage pulse used a 100 ms step to -30 mV from a holding potential of -70 mV, a 2 s conditioning step to +25 mV, and a 2 s test step to -30 mV. During the second phase of the screen, the potential during the conditioning step was raised to +45 mV. In both phases of the campaign, a secondary voltage pulse was applied using the same parameters as the second phase initial pulse. The initial and secondary pulses were applied in the absence of compound, and upon application of 1 μM and 10 μM test concentrations. […]
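Further: peak tail current of the secondary pulse compared with the same well before compound.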

Sequence of human ether-à-go-go-related gene (hERG) potassium channel (Q12809 whole entry, looked up): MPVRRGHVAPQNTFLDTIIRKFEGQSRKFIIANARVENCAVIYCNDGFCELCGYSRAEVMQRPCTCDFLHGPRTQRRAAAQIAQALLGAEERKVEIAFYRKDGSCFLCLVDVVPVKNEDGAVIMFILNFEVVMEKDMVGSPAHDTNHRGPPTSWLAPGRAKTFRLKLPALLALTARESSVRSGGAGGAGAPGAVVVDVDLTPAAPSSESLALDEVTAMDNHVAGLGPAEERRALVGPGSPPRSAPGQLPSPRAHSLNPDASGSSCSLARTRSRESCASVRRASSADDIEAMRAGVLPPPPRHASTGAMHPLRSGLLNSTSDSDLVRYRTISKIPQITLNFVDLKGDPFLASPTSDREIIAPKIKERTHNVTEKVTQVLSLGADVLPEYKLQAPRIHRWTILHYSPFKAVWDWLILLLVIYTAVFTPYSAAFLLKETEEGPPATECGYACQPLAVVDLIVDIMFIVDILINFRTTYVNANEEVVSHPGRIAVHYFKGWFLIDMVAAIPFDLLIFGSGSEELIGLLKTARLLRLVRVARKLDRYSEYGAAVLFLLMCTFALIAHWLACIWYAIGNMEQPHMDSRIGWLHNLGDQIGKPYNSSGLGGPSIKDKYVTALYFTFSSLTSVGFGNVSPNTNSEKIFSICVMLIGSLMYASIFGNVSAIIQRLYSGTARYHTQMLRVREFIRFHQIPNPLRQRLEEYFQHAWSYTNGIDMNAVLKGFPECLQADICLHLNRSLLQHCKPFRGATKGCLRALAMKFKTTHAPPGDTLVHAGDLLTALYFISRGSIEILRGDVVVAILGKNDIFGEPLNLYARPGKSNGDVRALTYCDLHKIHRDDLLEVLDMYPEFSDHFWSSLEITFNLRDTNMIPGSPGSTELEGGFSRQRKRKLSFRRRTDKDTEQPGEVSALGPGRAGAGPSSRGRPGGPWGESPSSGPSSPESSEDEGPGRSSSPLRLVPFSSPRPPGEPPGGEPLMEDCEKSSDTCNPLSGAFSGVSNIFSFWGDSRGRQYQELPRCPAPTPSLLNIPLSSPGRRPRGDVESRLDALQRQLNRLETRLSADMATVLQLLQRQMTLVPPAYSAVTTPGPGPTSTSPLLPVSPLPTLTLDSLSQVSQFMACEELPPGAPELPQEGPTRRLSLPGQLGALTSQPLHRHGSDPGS

Structure (SMILES) | hERG current change (%, negative = inhibition) at 10uM
COc1ccc(OC)c(NS(=O)(=O)c2ccc3c(c2)n(C)c(=O)n3C)c1 | -5.85%
COC(=O)c1ccc(NC(=O)C[n+]2ccccc2)cc1.[Cl-] | 11.9%
COc1ccc(NC(=O)C2CCCO2)cc1 (centres unmarked) | -0.956%
CC1CCN(C(=O)CNC(=O)CNC(=O)Cc2ccccc2)CC1 | 4.9%
CCCn1c(Nc2cccc(OC)c2)nc2ccccc21 | 14.8%
COc1cccc2c1OCC(C(=O)Nc1nccs1)=C2 | -0.366%
Cl.O=C(/C=C/c1ccccc1)Nc1ccc(N2CCCCC2)cc1 | 5.7%
O=C(Nc1ccc(-c2nc3ccccc3[nH]2)cc1)c1ccc2c(c1)OCO2 | 6.85%
COc1cccc(Nc2nc(N)c([N+](=O)[O-])c(N3CCOCC3)n2)c1 | -14.2%
Cn1nc(-c2ccccc2)c(C(=O)Nc2ccc(Cl)cc2)c1Cl | -12.7%
CC(CCc1ccccc1)NC(=O)CNc1cccc([N+](=O)[O-])c1 (centres unmarked) | -30.1%
CCCSC1=C(C#N)C(c2cccs2)CC(=O)N1 (centres unmarked) | 3.24%
CC(C)(C)NC(=O)C(c1ccc(O)cc1)N(C(=O)CCC(=O)Nc1ccccn1)c1ccc(F)cc1 (centres unmarked) | 8.1%
C/C=C(\C)C(=O)OC1c2c(ccc3ccc(=O)oc23)OC(C)(C)C1OC(C)=O (centres unmarked) | -72.5%
Cc1ccc(CSCc2ccc(C(=O)NC3CCCC3)o2)cc1 | -18.2%
CCCCN(C)CCNC(=O)c1ccc(Cn2c(=S)[nH]c3ccc(Br)cc3c2=O)cc1 | -41%
COc1ccc(CNC(=O)[C@H](C)NC(=O)N2CCn3c2nc2ccccc23)cc1 | -57.7%
CCc1ccc(CCC(=O)Nc2ccc(C)c(C)c2)o1 | -20.8%
O=C(NC1CCCC1)c1ccc(CSc2nc3ccncc3n2Cc2ccc(F)cc2)cc1 | -40.7%
O=C(CNC(=O)c1ccco1)Nc1ccc(OC(F)F)cc1 | 19.6%
CCn1cc(C2C(C(=O)Nc3cc(C)ccn3)=C(C)NC3=C2C(=O)CC(C)(C)C3)c(C)n1 (centres unmarked) | 11.3%

Structure (SMILES) | hERG current change (%, negative = inhibition) at 10uM
CCOC(=O)C1(CCOc2ccccc2)CCN(Cc2ccc3nonc3c2)CC1 | -17%
COc1cc(NC(=O)C2=C(C)OCCS2)c(Cl)cc1C(=O)NCCN(C)C | -3.65%
CN1CCN(c2ccccc2NC(=O)c2ccc(-c3ccc(Cl)c(Cl)c3)o2)CC1 | -3.73%
O=C(CCNC(=O)c1ccc(Br)cc1)Nc1cccc(S(=O)(=O)N2CCCC2)c1 | -32.7%
O=C(Nc1ccccc1N1CCOCC1)c1ccc2c(c1)C(=O)N(Cc1ccncc1)C2=O | -58.8%
COc1ccccc1NC(=O)Nc1nc(CC(=O)NCc2ccc(F)cc2)cs1 | -11.4%
CCN1/C(=C\C=C(C(C)=O)C(C)=O)Sc2ccccc21 | -2.64%
CCOc1ccc(N2CC(C(=O)NCc3ccc(F)cc3)CC2=O)cc1 (centres unmarked) | -27.3%
N#Cc1ccc(OCC(=O)OCC(=O)Nc2ccc(N3CCOCC3)cc2)cc1 | -15.3%
O=C(Nc1ccc2c(c1)CCC2)c1cnc(Cl)c(Cl)c1 | 0.674%
COc1ccc(C(=O)NCCc2ccccc2F)cc1OC1CCN(C(C)=O)CC1 | 4.19%
COc1ccc(-c2csc(N(CCCN3CCOCC3)C(=O)c3ccco3)n2)cc1.Cl | -32.4%
CC(=O)n1cc([C@H]2C=C(C(N)=O)O[C@@H](OCc3ccc(CO)cc3)C2)c2ccccc21 | -16.8%
CCc1nnc(NC(=O)c2c(-c3ccccc3)noc2C)s1 | 10.2%
O=C(CSCc1ccccc1)N=Nc1c(O)[nH]c2ccccc12 | -19.1%
CCOC(=O)c1sc(NC(=O)CN2CCCC2)c(C(=O)OCC)c1C | -6.37%
Cc1nc2ccc(NC(=O)CS(=O)(=O)c3ccc(F)cc3)cc2s1 | -7.44%
CN(C)CCSCc1nnc2n1-c1ccc(Cl)cc1C(c1ccccc1Cl)=NC2.c1ccccc1 | -73.7%
Cc1cnc(C(=O)OCC(=O)N=c2sccn2Cc2ccccc2Cl)cn1 | 10.1%
Cc1ccc(-n2cccn2)c([C@@H]2C[C@H]3CN(C)C(=O)[C@]34CCCN24)c1 | -61.1%
CCOCCN1CCN(c2c(C)c(C)nc3cc(-c4cc(OC)cc(OC)c4)nn23)CC1 | -73.3%

Structure (SMILES) | hERG current change (%, negative = inhibition) at 10uM
O=C(NCc1cccs1)c1ccc(CS(=O)Cc2cccc(Cl)c2)o1 (centres unmarked) | -39.6%
CC(C)N1CCN(Cc2nc3c(s2)CCCC3)CC1CCO (centres unmarked) | 18.9%
C/C(=N\O)c1ccc2c3ccccc3n(C)c2c1 | 25.3%
Clc1cccc(CNCCc2ccc3c(c2)OCO3)c1.O=C(O)C(=O)O | -24%
COCCN(CC1CCCN(C2Cc3ccccc3C2)C1)C(=O)CSC (centres unmarked) | -10.7%
CCOC(=O)c1sc(NC(=O)CCN2CCC(C)CC2)c(C(=O)OCC)c1C | 9%
COC(=O)c1ccc(/C=N/NC(=O)CC(=O)NCC(C)C)cc1 | 20.5%
CCCCC(=O)Nc1ccc2c(c1)nc(CCNC(=O)c1ccco1)n2C | -11.1%
CCN(CC)S(=O)(=O)c1ccc(C)c(NC(=O)Cn2cnc3cc([N+](=O)[O-])ccc3c2=O)c1 | -55.7%
O=S(=O)(Nc1cccnc1)c1cc(Cl)ccc1Cl | 9.51%
CCCCCCCN1C(N(C)C)=NC[C@@H]1Cc1ccccc1 | -80.1%
CC(C)Cn1c(N)c(C(=O)COC(=O)c2ccc(Cl)cc2)c(=O)n(C)c1=O | -37.4%
CC(C)(C)NCc1cc(Cl)ccc1OCc1ccccc1F.Cl | -43.3%
Cc1nc(SCC(=O)NCc2ccco2)c2c(C)c(C)sc2n1 | -2.85%
O=C(Nc1c2c(nc3ccccc13)CCCC2)c1ccccc1F | -3%
OCCN1CCN(c2ncnc3c2sc2nc(N4CCOCC4)c4c(c23)CCC4)CC1 | -22.1%
CC(C)(C)C(=O)Nc1ccccc1N1CCN(C(=O)c2ccc(Cl)cc2)CC1 | -48.2%
COCCCNCCOCCOc1ccc(Cl)cc1C(C)(C)C.O=C(O)C(=O)O | -50.6%
COc1ccccc1C(=O)Nc1c2c(nn1-c1ccc(Cl)cc1)CS(=O)(=O)C2 | 9.63%
O=C(c1ccc(Cl)cc1)N1N=C(c2ccccn2)CC1(O)C(F)(F)F (centres unmarked) | -13.6%
CCN(CC)CCCNC(=O)Cn1cnc2ccc(S(=O)(=O)N3CCC(C)CC3)cc2c1=O | -0.31%

Structure (SMILES) | hERG current change (%, negative = inhibition) at 10uM
Cc1ccc(C(=O)N2CCN(c3ccc([N+](=O)[O-])c(NCc4ccco4)c3)CC2)cc1 | -50.5%
O=c1cc(-c2cc3ccccc3o2)c2cc(O)ccc2o1 | 13.3%
NNC(=O)CSc1nnc(-c2ccccc2)n1-c1ccccc1 | 8.61%
CCOc1cc(CN2CCN(c3cccc(C(F)(F)F)c3)CC2)ccc1O | -73%
COc1cc(OC)c2c(C)cc(=O)oc2c1C(CCN1CCOCC1)c1ccc2c(c1)OCO2 (centres unmarked) | -68.4%
CN(C)c1ccc(N=C/C=C2\N(C)c3ccccc3C2(C)C)cc1 | -82.8%
COCCN1C=C2C(=O)C(C)(OC(=O)C3CCCC3)C(=O)C=C2C=C1c1ccsc1 (centres unmarked) | -6.22%
COc1ccc(COC(=O)Nc2c(SC)nsc2SC)cc1 | 11.5%
Cc1ccc(-n2nc(C)c3c(C)c(CCC(=O)O)c(C)nc32)cc1 | 12.6%
N#C/C(=C/c1ccncc1)c1nc2ccccc2s1 | 2.23%
CCCC[n+]1c(-c2ccc(Cl)cc2Cl)csc1Nc1ccccc1.[Cl-] | -6.7%
O=C(COC(=O)c1cc([N+](=O)[O-])ccc1N1CCOCC1)Nc1cccc(F)c1 | -28.5%
COc1cccc(CNC(=O)CCC2CCCN(C(=O)c3cccc(Cl)c3)C2)c1 (centres unmarked) | -20.9%
CC(C)CCNc1nc(N)c([N+](=O)[O-])c(N2CCCCCC2)n1 | 12.1%
Cl.c1ccc2c(Nc3ccc4c(c3)OCCO4)c3c(nc2c1)CCC3 | -52.3%
O=C(NC1CC2CCCC(C1)N2C(=O)Nc1ccccc1)C1CC1 (centres unmarked) | 6.44%
CCN(Cc1cc2ccccc2[nH]c1=O)C(=O)c1cccc([N+](=O)[O-])c1 | -21.8%
CN(C)CCOC(c1ccc(Cl)cc1)c1ccccn1.O=C(O)/C=C/C(=O)O (centres unmarked) | -43%
COc1ccc(-c2cn(-c3ccc(SC(F)F)cc3)c3[n+]2CCC3)cc1OC.[Br-] | -62.4%
CCCC(=O)Nc1c(C(=O)OCC)oc2ccccc12 | 1.98%
